Among all 13,000 compounds or so, about 3,200 (25%) showed an effect of 50% or more. The list shows a part of the results.
system: P. falciparum stage V gametocytes; set-up: BacTiter-Glo ATP luminescence viability of purified stage V gametocytes in 384-well plates, per cent inhibition versus DMSO; conditions: 48 h, 5 µM; inhibitor

Structure (SMILES) | % Inhibition
O=C(/C=C/c1ccc(Cl)c(Cl)c1)NCCCCCN1CCCC(c2c[nH]c3ccccc23)C1 (centres unmarked) [TCMDC-139481] | 8.151%
CN1CC=C(c2csc3ccc(NC(=O)Nc4ccc(-c5ccncc5)c5ccccc45)cc23)CC1 [TCMDC-139225] | 89.24%
CCn1c(O)c(N=NC(=S)N2CCCC2)c2ccccc21 [TCMDC-138077] | 9.29%
c1ccc(CNc2nc(NCCc3cnc[nH]3)nc(N3CCCC4CCCCC43)n2)cc1 (centres unmarked) [TCMDC-139742] | 0.6761%
CN1CCCN(c2ccnc3cc4c(cc23)N(C(=O)c2ccc(Cl)c(Cl)c2)CC4)CC1 [TCMDC-140242] | 99.6%
O=C(c1ccco1)N1CCN(c2ccc([N+](=O)[O-])c(NC3CC3)c2)CC1 [TCMDC-125397] | 97.95%
Nc1ncc(-c2ccsc2)cc1-c1nc2ccccc2[nH]1 [TCMDC-133557] | 13.31%
CCCNC(=O)C1Cc2c([nH]c3ccc(Br)cc23)C2(CCN(CCc3ccccc3)CC2)N1 (centres unmarked) [TCMDC-141184] | 7.991%
COc1ccc(C(=O)NCc2ccc(N)nc2C)cc1Nc1ncc(-c2cccc(N(C)C)c2)cn1 [TCMDC-132420] | -21.32%
CC(CN(C)C)C(=O)Nc1cccc(-c2ccc(-c3nc4cc(F)ccc4[nH]3)s2)c1 (centres unmarked) [TCMDC-137114] | -16.25%
Nc1ccnc(N2CCC(CCOc3ccnc4cc(Cl)ccc34)CC2)c1 [TCMDC-141365] | -42.39%
CCc1cc2c3c(N)nc(N)nc3ccc2n1C(C)(C)C [TCMDC-137306] | 29.54%
Nc1c2ccccc2nc2cc([N+](=O)[O-])ccc12 [TCMDC-132031] | 75.87%
CCCCCCN1CCCN(Cc2ccc(C(=O)Nc3ccc(Cl)cc3)cc2)CC1 [TCMDC-136416] | 35.96%
CCCCCN1CCC(NC(=O)c2ccc(C(=O)Nc3ccc(C(C)C)cc3)cc2)CC1 [TCMDC-136751] | 8.673%
CCOCCCn1c(=N)c(C(=O)NCc2ccc(OC)cc2)cc2c(=O)n3cccc(C)c3nc21 [TCMDC-125406] | 75.07%
CC(C)[C@@H](NC(=O)NC1CCC(CCN2C3CCC2CC(OC(=O)C(CO)c2ccccc2)C3)CC1)C(O)(c1ccccc1)c1ccccc1 (some centres unmarked) [TCMDC-136458] | 45.88%
CN(C)CCOc1cc(NC(=O)c2ccc(-c3ccc(Cl)cc3Cl)cc2)ccc1-c1ccccc1 [TCMDC-138835] | -44.47%
Fc1ccc2nc(-c3ccc(-c4ccc(CNCCN5CCNCC5)cc4)cc3)[nH]c2c1 [TCMDC-132866] | 95.81%
Nc1nccc(-c2ccc3c(-c4cccc(F)c4)cnc(N)c3c2)n1 [TCMDC-134545] | -1.877%
Cc1cc(CN2CCC(N3CC(c4ccccc4)(c4ccccc4)OC3=O)C2)ccc1O (centres unmarked) [TCMDC-136072] | -30.84%

Structure (SMILES) | % Inhibition
Cc1cc(-c2nc3ccc(N4CCN(C)CC4)cc3[nH]2)nn1Cc1cc(Cl)ccc1OCC(C)C [TCMDC-136722] | 42.92%
N#Cc1ccc(CN2CCC(Oc3ccc(NC(=O)c4cccs4)cc3Cl)CC2)cc1 [TCMDC-133955] | 10.06%
CC(C)(CNCc1ccc(C(F)(F)F)cc1)c1nc(-c2ccc(Cl)c(O)c2)c(-c2ccnc(N)n2)[nH]1 [TCMDC-141162] | 38.42%
CC1CN(c2nc(NCCc3ccc(O)cc3)nc(NCc3ccccc3-c3ccc(C(F)(F)F)cc3)n2)CC(C)N1 (centres unmarked) [TCMDC-138324] | 26.39%
COc1ccc2nccc([C@@H](O)CN3CCC(NC(=O)/C=C/c4ccc(Cl)c(C(F)(F)F)c4)CC3)c2c1 [TCMDC-141110] | -13.82%
CCCNCc1ccc(-c2ccc(CN(CCOC)C(=O)CCc3ccc(OC)cc3)cc2)nc1 [TCMDC-141539] | 54.14%
COC(=O)c1cccc(CNCc2ccc(-c3ccc(-c4nc5cc(C(F)(F)F)ccc5[nH]4)cc3)cc2)c1.O=C(O)C(F)(F)F [TCMDC-132954] | -38.93%
Cc1cnccc1/C=C/c1cccc(OCCCN2CCc3ccc(S(C)(=O)=O)cc3CC2)c1 [TCMDC-135876] | 29.22%
O=S(=O)(NCCN1CCCC1)c1ccc(-c2ccc(CNCc3ccc(F)cc3)cc2)cc1F [TCMDC-132287] | 42.7%
Cc1c(C(=O)C2CC2CN2CCC(N3CCCCC3)CC2)sc2ccccc12 (centres unmarked) [TCMDC-132576] | 19.76%
COc1cc2c(Nc3cccc(NC(=O)c4ccccc4)c3)ncnc2cc1OCCCN1CCOCC1 [TCMDC-135174] | 18.79%
Nc1c(Cl)cc(C(O)CNCCCCCOCCc2ccccc2)cc1C(F)(F)F (centres unmarked) [TCMDC-132081] | 12.69%
COc1cc2[nH]c(-c3ccc(O)cc3)c(C)c(=O)c2c(OC)c1OC [TCMDC-137449] | 59.36%
CCCc1c(C(=O)NC2CCC(CN3CCC(c4c[nH]c5ccccc45)CC3)CC2)cnn1-c1ccccc1 (centres unmarked) [TCMDC-139954] | 89.66%
CN(C)CCN(C)Cc1ccc(-c2ccc3c(Nc4ccc(Cl)cc4F)ccnc3c2)o1 [TCMDC-138388] | 33.59%
O=C(/C=C/c1ccc2ccccc2c1)NCCCCCN1CCC(c2c[nH]c3ccccc23)CC1 [TCMDC-139206] | 99.19%
N#Cc1cc(C(=O)c2cc(Br)ccc2O)cn(C2CCCCC2)c1=O [TCMDC-123629] | -45.84%
O=C(Nc1ccc(-c2nc3ccccc3[nH]2)cc1)c1ccc(N2CCOCC2)c([N+](=O)[O-])c1 [TCMDC-124372] | -1.163%
Cc1cccc2nc(-c3cccc(-c4cccc(CNCCN5CCNCC5)c4)c3)[nH]c12 [TCMDC-132873] | 108%
O=C(NCc1cccc(F)c1)Nc1cccc(-c2cccc(-c3nc4ccc(C(F)(F)F)cc4[nH]3)c2)c1 [TCMDC-133292] | -20.5%
COC(=O)c1cc(NC(=O)Nc2ccc(Cn3ncc(N4CCCNCC4)c(Cl)c3=O)cc2)cc(C(=O)OC)c1 [TCMDC-133324] | 3.06%

Structure (SMILES) | % Inhibition
COc1cc(Cc2cnc(N)nc2N)cc(OCCCCC2SC(=O)NC2=O)c1OC (centres unmarked) [TCMDC-137185] | -7.728%
Cn1ncc2c3c(CCN4CCC(NCc5cc6c(cn5)OCC6)CC4)c(Cl)cnc3ccc21 [TCMDC-136024] | -18.24%
N=c1c2c(n(Cc3cccc(Cl)c3)c3c1CCC3)CCCC2 [TCMDC-125614] | 24.77%
C[C@@H](CC1CCCCC1)OC(=O)N(C)[C@H]1CCN(C#N)C1 [TCMDC-138501] | 35.73%
CC(C)(NCc1ccc(OC(F)(F)F)cc1)c1nc(-c2ccc(Cl)c(O)c2)c(-c2ccncc2)[nH]1 [TCMDC-140709] | -27.3%
COC(=O)c1cccc(CNCc2ccc(-c3ccc(-c4nc5cccc(C)c5[nH]4)s3)cc2)c1.O=C(O)C(F)(F)F [TCMDC-132950] | 57.35%
N=C(NCCCc1ccccc1)c1cccc(C(=N)NCCCc2ccccc2)n1 [TCMDC-137453] | 100.2%
CC(C)(C)C(Cn1ccnc1)NCc1cn[nH]c1-c1ccc(-c2ccccc2)cc1 (stereo not drawn) [TCMDC-124639] | 18.54%
O=C(/C=C/c1ccc(Cl)c(Cl)c1)NCCCCCCN1CCCN(C(=O)Nc2cc(F)cc(F)c2)CC1 [TCMDC-135941] | 5.109%
COC(=O)c1ccc(Nc2nccc(Nc3ccc(Oc4ccccc4)cc3)n2)cc1 [TCMDC-138560] | -28.54%
Cc1ncc([N+](=O)[O-])n1CCOC(=O)NC(Nc1ccc(Br)cc1)C(Cl)(Cl)Cl (stereo not drawn) [TCMDC-124219] | 76.02%
Cc1ccnc2nc(C(=O)Nc3cc(C(F)(F)F)ccc3N3CCCCC3)nn12 [TCMDC-124492] | -24.2%
COc1ccccc1NC(=O)Nc1cccc(-c2ccc(-c3nc4cccc(C)c4[nH]3)s2)c1 [TCMDC-133200] | 0.164%
CCNC[C@H]1CCCN1CCOc1ccc(-n2cnc3cc(-c4ccc(Cl)cc4)sc3c2=O)cc1OC [TCMDC-134841] | 68.56%
CC(C)C(C(=O)n1cc2c(ccc3nc(N)nc(N)c32)n1)C(C)C [TCMDC-137334] | -12.47%
Cc1cccc(-c2nn(-c3ccccc3)cc2C(=O)Nc2nnc(C)o2)c1 [TCMDC-125039] | -1.826%
CCCCCn1c(Sc2ccc(C#N)c([N+](=O)[O-])c2)nnc1-c1ccc(Cl)cc1 [TCMDC-135598] | 19.94%
O=C(Cc1cc(=O)oc2cc(O)ccc12)NC1CCC(CN2CCC(c3c[nH]c4ccccc34)CC2)CC1 (centres unmarked) [TCMDC-139882] | -52.99%
Cc1cc(C)c(C(=O)Nc2ccc3nc(C)cc(N)c3c2)c(C)c1 [TCMDC-139379] | -0.864%
CCC(Nc1noc(-c2c(-c3ccccc3)noc2C)n1)c1ccccc1 (centres unmarked) [TCMDC-134200] | 3.321%

— paper PMC4552634, “A New Set of Chemical Starting Points with Plasmodium falciparum Transmission-Blocking Potential for Antimalarial Drug Discovery” (PLoS ONE, 2015)
